Results from publication PMC4336329 (PLoS ONE, 2015).
About 14,000 (4.5%) of roughly 310,000 compounds showed an effect of 50% or more. The effect is printed as a negative number. This is one part of a sample in which strong results are shown more often than they occur.

Target: human ether-à-go-go-related gene (hERG) potassium channel (human, UniProt Q12809)
Experiment: primary screen, population patch clamp on CHO cells stably expressing hERG; higher = less effect of the substance
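Further: peak tail current of the secondary pulse compared with the same well before compound.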

human ether-à-go-go-related gene (hERG) potassium channel, sequence (Q12809 whole entry, looked up): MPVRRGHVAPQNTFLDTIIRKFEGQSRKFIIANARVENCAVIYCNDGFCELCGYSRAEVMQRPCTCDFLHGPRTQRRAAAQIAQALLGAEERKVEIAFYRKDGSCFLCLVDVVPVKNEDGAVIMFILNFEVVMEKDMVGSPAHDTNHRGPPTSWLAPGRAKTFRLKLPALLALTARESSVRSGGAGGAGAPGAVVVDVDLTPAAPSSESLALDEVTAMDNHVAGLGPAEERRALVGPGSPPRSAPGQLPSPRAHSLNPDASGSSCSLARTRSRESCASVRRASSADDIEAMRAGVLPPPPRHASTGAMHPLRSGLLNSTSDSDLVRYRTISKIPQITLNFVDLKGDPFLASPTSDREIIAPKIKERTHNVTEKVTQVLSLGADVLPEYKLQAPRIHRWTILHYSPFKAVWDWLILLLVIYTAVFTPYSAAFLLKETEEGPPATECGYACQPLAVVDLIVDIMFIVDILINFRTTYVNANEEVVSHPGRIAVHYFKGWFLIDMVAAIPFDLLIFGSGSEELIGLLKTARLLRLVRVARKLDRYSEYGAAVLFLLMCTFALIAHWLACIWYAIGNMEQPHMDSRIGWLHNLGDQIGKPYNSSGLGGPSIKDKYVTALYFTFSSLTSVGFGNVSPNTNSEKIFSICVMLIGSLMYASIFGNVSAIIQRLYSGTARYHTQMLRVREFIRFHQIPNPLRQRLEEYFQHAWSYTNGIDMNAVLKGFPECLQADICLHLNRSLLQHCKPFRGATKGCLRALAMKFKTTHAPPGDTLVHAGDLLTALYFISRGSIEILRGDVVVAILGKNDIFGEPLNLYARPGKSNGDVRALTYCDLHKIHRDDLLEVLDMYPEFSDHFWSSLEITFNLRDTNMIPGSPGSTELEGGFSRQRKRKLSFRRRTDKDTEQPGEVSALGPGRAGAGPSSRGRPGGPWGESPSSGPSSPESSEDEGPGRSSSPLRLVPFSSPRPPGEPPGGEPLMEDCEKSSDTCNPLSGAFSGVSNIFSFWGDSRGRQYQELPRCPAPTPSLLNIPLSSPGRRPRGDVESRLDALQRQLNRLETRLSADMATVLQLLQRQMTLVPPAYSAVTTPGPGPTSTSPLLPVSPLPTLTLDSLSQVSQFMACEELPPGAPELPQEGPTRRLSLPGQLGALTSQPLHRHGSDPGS

Row | Structure (SMILES) | hERG current change (%, negative = inhibition) at 10uM
1 | Cc1ccc(C(=O)COC(=O)c2ccccc2N2C(=O)C3C4CCC(C4)C3C2=O)cc1C (centres unmarked) | -19.2%
2 | CC1(C)CC(=O)C=C(Nc2ccc(OCC(F)(F)C(F)F)cc2)C1 | -65.7%
3 | O=C(OCc1ccc([N+](=O)[O-])cc1)C1CC(=O)N(Cc2ccccc2Cl)C1 (centres unmarked) | -66.4%
4 | COc1cc(CNCc2ccccn2)ccc1OCc1c(Cl)cccc1Cl.Cl | -51.5%
5 | COc1ccc2c(c1)O[C@@H](c1cccc(C(F)(F)F)c1)[C@H](OC(=O)NCCc1ccc(OC)c(OC)c1)C2=O | -0.231%
6 | COc1cc(C(C)=O)ccc1OCC(O)Cn1nc(C)c(Br)c1C (centres unmarked) | -7%
7 | CCOCCn1c(COc2ccc(C)cc2)nc2ccccc21 | -52.6%
8 | COc1ccc(Cc2noc(CN3CCC(c4ccncc4)CC3)n2)cc1OC | -20%
9 | CCS(=O)(=O)c1ccc2oc(Nc3cccc(OC)c3)nc2c1 | 9.78%
10 | CC(C)CN(CCNC(=O)CN1N=C(c2ccc(Cl)cc2)CCC1=O)CC(C)C | -42.4%
11 | O=C(N/N=C/c1ccc(Br)o1)/C(=C/c1ccc([N+](=O)[O-])cc1)NC(=O)c1ccccc1 | -60.1%
12 | C=CCN(CC=C)Cc1c(O)ccc2c1oc(=O)c1ccccc12 | -71.6%
13 | CCC(=O)N1CCN(c2ccc(NC(=O)c3ccc(C#N)cc3F)cc2Cl)CC1 | -7.73%
14 | COCCCn1c(C(=O)N2CCOCC2)cc2c(=O)n3ccccc3nc21 | 2.75%
15 | O=C(COc1ccc(Br)cc1Cl)NNC(=O)c1ccccc1 | 2.57%
16 | CSc1ccc(CNc2ncc(-c3cccc([N+](=O)[O-])c3)n2C)cc1.O=C(O)C(=O)O | -66.4%
17 | COc1ccc(-c2sc(Nc3ccccc3)n[n+]2-c2ccc(F)cc2)c(C)c1C.[Cl-] | -74.5%
18 | CN(c1ccc(C(=O)N2CCCCC2)cc1)S(=O)(=O)c1cccs1 | 8.46%
19 | O=C(c1ccco1)N1CCN(C2=NS(=O)(=O)c3ccccc32)CC1 | -3.13%
20 | c1ccc2[nH]c(NCCCN3CCOCC3)nc2c1 | -6.61%
21 | CCN(CC)CCCCN1c2ccccc2Sc2ccccc21.Cl | -61.7%
22 | O=C(CSc1nc(-c2ccccc2)cc(=O)[nH]1)N1CCOCC1 | 5.84%
23 | COc1cc(C(=O)Nc2ccc(S(=O)(=O)NC(C)C)cc2)cc(OC)c1OC | -2.49%

Row | Structure (SMILES) | hERG current change (%, negative = inhibition) at 10uM
24 | CCCN(CCC)CCCNC(=O)c1cc2c(-c3ccc(OC)c(OC)c3)nn(C)c2s1 | -6.94%
25 | CC(C)C1NC(=S)N(Cc2ccccc2)C1=O (centres unmarked) | 5.2%
26 | COc1ccc(-c2noc(CN3CCCCC3)n2)cc1OC | -1.49%
27 | C[n+]1c(-c2ccccc2)cc(CCCCc2cc(-c3ccccc3)[n+](C)c(-c3ccccc3)c2)cc1-c1ccccc1.[O-][Cl+3]([O-])([O-])[O-] | -30.6%
28 | CC(C)CCN1C(Nc2ccccc2)=NC[C@@H]1CC(C)C | -33.4%
29 | Cc1ccc(C(=O)COC(=O)CNS(=O)(=O)c2ccc(C)cc2)cc1 | 12.4%
30 | CCOC(=O)c1ccc(NC(=O)c2ccc(C)c(S(=O)(=O)N3CCOCC3)c2)cc1 | -33.4%
31 | COc1ccc(CN(C(=O)c2cnccn2)C(C(=O)NC(C)(C)C)c2cc(OC)c(OC)c(OC)c2)cc1 (centres unmarked) | 1.58%
32 | COc1ccc(-c2nnc(SCCC(=O)O)n2C)cc1OC | -6.37%
33 | NS(=O)(=O)c1ccc(NC(=O)COC(=O)CSc2n[nH]c(-c3ccccc3)n2)cc1 | 12%
34 | O=C(COc1ccc(S(=O)(=O)NC2CCCCC2)cc1)NCc1cccnc1 | 2.91%
35 | Cc1cccc(NC(=O)c2ccc(S(=O)(=O)N3CCCCC3)cc2)n1 | -6.69%
36 | COc1ccc(CCN(C)C2CCCN(C(=O)CCSC)C2)cc1OC (centres unmarked) | -57.2%
37 | COc1ccc(/C=N/NC(=O)c2ccncc2)cc1OC | 15.5%
38 | CCn1cc(S(=O)(=O)NCc2ccccc2Br)cn1 | -1.6%
39 | O=C(COC(=O)c1ccc(F)c(S(=O)(=O)N2CCOCC2)c1)c1ccc(Cl)cc1 | -31.1%
40 | Cn1c(CN2CCOCC2)nc2cc(NC(=O)c3ccc(F)cc3)ccc21 | -12.5%
41 | COc1cccc(NC(=O)CN(C)C(=O)CC(NC(=O)c2ccccc2Cl)c2ccccc2)c1 (centres unmarked) | -49.7%
42 | CCCc1cc(=O)oc2cc(C)cc(OCC(=O)NCCCn3ccnc3)c12 | -76.4%
43 | Cc1cc(Nc2cccc(Br)c2)c2ccccc2n1 | -86.2%
44 | Fc1ccccc1C1c2[nH]c3ccccc3c2CCN1Cc1cccn1-c1ncccn1 (centres unmarked) | -50.6%
45 | Cc1ccccc1-n1c(SCC(=O)Nc2ccc3c(c2)OCO3)nnc1-c1ccccn1 | -65.3%
46 | Cc1ccc(OCC(O)CN2CCN(Cc3ccc4c(c3)OCO4)CC2)c(C)c1.Cl (centres unmarked) | -57.1%

Row | Structure (SMILES) | hERG current change (%, negative = inhibition) at 10uM
47 | CCCCCCn1c(CN2CCN(CCO)CC2)nc2c1c(=O)n(C)c(=O)n2C | -38.3%
48 | O=C(CO/N=C/c1ccc(OC(F)F)cc1)NCc1cccs1 | -62.6%
49 | CCN(C(=O)CN1C(=O)c2ccc([N+](=O)[O-])cc2C1=O)C1CCS(=O)(=O)C1 (centres unmarked) | 13.8%
50 | CCCCCn1c(CN2CCN(C(=O)OCC)CC2)nc2c1c(=O)[nH]c(=O)n2C | -69.8%
51 | CC(=O)c1ccc(S(=O)(=O)NCCC(=O)OCC(=O)N2CCCC2=O)cc1 | -7.6%
52 | Cc1ccc(/C=C2/SC(=S)N(CCCC(=O)Nc3cc([N+](=O)[O-])ccc3O)C2=O)cc1 | 13.1%
53 | Cn1c(C(=O)NCCN2CCOCC2)cc2c(=O)n3ccccc3nc21 | 10%
54 | O=C(CCc1ccccc1)N1CCN(c2ccc(Cl)cc2)CC1 | -35.1%
55 | C=CCOc1ccccc1CNCc1cccnc1.Cl | 12.6%
56 | CCC(C)(C(=O)Nc1ccccc1C)N(C(=O)CNC(C)=O)c1ccc(C)cc1 (centres unmarked) | 14.8%
57 | CCc1cccc(OCC(O)Cn2c(N3CCCCC3)nc3c2c(=O)[nH]c(=O)n3C)c1 (centres unmarked) | 13.7%
58 | O=C(NC1CCN(c2ncccn2)CC1)c1ccccc1F | 18.6%
59 | O=C(NCc1ccccc1)N1CCn2c(nc3ccccc32)C1 | 2.53%
60 | CCN(CC)C(CNC(=O)CSc1nnnn1-c1cccc(F)c1)c1ccco1 (centres unmarked) | -16.4%
61 | Cn1c(NC(=O)c2ccc(F)cc2)nc2ccccc21 | 21.5%
62 | Cc1csc2c(N3CCN(C(=O)Nc4ccc(OC(F)(F)F)cc4)CC3)ncnc12 | -32.9%
63 | CCC(=O)c1ccc(OCC(=O)Nc2cc(S(=O)(=O)N3CCCCC3)ccc2OC)cc1 | -19.8%
64 | CCCc1cc(=O)oc2cc(OC(C)C(=O)NCCCn3ccnc3)ccc12 (centres unmarked) | -42.1%
65 | O=C(c1ccc([N+](=O)[O-])cc1)N1CCN(C(=O)c2ccco2)CC1 | -47.4%
66 | Cc1ccc(N2C(=O)C(NC(=O)c3ccccc3)(C(F)(F)F)C3=C2CC(C)(C)CC3=O)cc1 (centres unmarked) | 7.2%
67 | COc1cccc(CC(=O)NC2CCCN(Cc3ccc(Cl)cc3)C2)c1 (centres unmarked) | -26.3%
68 | CC(=O)N1CCC(C(=O)NCCOc2ccc(C)cc2)CC1 | 7.67%
69 | Oc1cccc(Nc2nc(-c3ccccc3)nc3ccccc23)c1 | 9.56%

Row | Structure (SMILES) | hERG current change (%, negative = inhibition) at 10uM
70 | CCOC(=O)c1ccc(Nc2nc(C)cc(C)n2)cc1 | 16.7%
71 | Cc1cccc(-c2nc(CSCC(=O)N3CCN(c4ccccn4)CC3)c(C)o2)c1 | -41.2%
72 | N#CCCN(C(=O)COC(=O)c1ccc2c(c1)NC(=O)CS2)c1ccc2c(c1)OCCO2 | -22.8%
73 | Cc1cc(C)cc(-n2ncc3c2CCCC3NC(=O)C2CCC2)c1 (centres unmarked) | -76%
74 | O=C(Nc1ccc(Cl)cc1)N1CC2CC(C1)c1cccc(=O)n1C2 (centres unmarked) | 4.31%
75 | CCCCn1c(=NC(=O)c2cccnc2)c(C#N)cc2c(=O)n3cccc(C)c3nc21 | -10.6%
76 | COc1cc2ccccc2cc1C(=O)N1CCCC1 | 7.7%
77 | O=C(NCc1ccc2c(c1)OCO2)c1ccc(CS(=O)(=O)c2cccc(C(F)(F)F)c2)o1 | -24.2%
78 | CCN(CC)CCCN(Cc1cc2cc3c(cc2[nH]c1=O)OCO3)C(=S)Nc1ccc(OC)cc1 | -46.8%
79 | CCN(CC)c1nc(Nc2ccc([N+](=O)[O-])cc2)nc(N(CC)CC)n1 | 11.1%
80 | COC(=O)c1sc2nc(N)c(C#N)cc2c1N | 31.1%
81 | Cc1c(NC(=O)COC(=O)/C=C/c2ccc(Cl)cc2)c(=O)n(-c2ccccc2)n1C | 28.5%
82 | CN1CCN(S(=O)(=O)c2cccc(C(=O)Nc3cc(Cl)ccc3N3CCOCC3)c2)CC1 | -42.3%
83 | Cc1ccc(/C=C2\Oc3c(ccc(O)c3CN3CCN(C)CC3)C2=O)cc1 | -15%
84 | COc1ccc(C(=O)Nc2nnc(S(=O)(=O)N3CCCCCC3)s2)cc1OC | -0.855%
85 | CCOC(=O)c1[nH]c2ccccc2c1N=CN(C)C | -28.9%
86 | CC1(C)CC2CC(C)(CN2C(=S)NC(=O)c2ccccc2Cl)C1 (centres unmarked) | 3.14%
87 | COCCCNC(=O)c1cc2c(=O)n3cccc(C)c3nc2n(C(C)C)c1=N | -65.5%
88 | COc1ccc(NC(=O)c2ccc(-c3ccc([N+](=O)[O-])cc3)o2)cc1OC | -64.9%
89 | COc1ccc(-c2nc3ccccc3n2Cc2ccc(C)cc2)cc1 | -6.29%
